Test [1] is described as follows: NCI Yeast Anticancer Drug Screen. Data for the rad50 strain (AID 155).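 Note: 0% = growth of vehicle-only cultures of the same strain.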 The settings on record: S. cerevisiae rad50 strain growth inhibition, hits give high values; at 50.0 µM unless noted. Summed up:
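DNA repair mutant yeast, compound exposure, growth read-out; inhibition is taken relative to vehicle.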

Test [2] can be described thus: NCI Yeast Anticancer Drug Screen. Data for the mec2-1 strain (AID 157). The settings on record: S. cerevisiae mec2-1 strain, hits give high values; at 50.0 µM unless noted. Summed up:
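Readout is yeast growth inhibition, normalised to vehicle-treated controls, in the mec2-1 strain exposed to compound.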

Test [3] in a line: NCI Yeast Anticancer Drug Screen. Data for the sgs1 mgt1 strain (AID 161).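 Note: 0% = growth of cultures given vehicle only.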 The settings on record: S. cerevisiae sgs1 mgt1 strain, hits give high values; at 50.0 µM unless noted. The procedure, abridged:
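Percent growth inhibition was derived by comparing compound-exposed mutant yeast with vehicle-exposed cultures. The strain carries alterations in DNA damage repair.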

Test [4] in a line: NCI Yeast Anticancer Drug Screen. Data for the cln2 rad14 strain (AID 165).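 Note: 0% = growth equal to vehicle treated cultures.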 The settings on record: S. cerevisiae cln2 rad14 strain, hits give high values; at 50.0 µM unless noted. Summed up:
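Relative to vehicle controls, growth inhibition of compound-treated cln2 rad14 yeast was recorded.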

The nature of test [5]: NCI Yeast Anticancer Drug Screen. Data for the bub3 strain (AID 167). The settings on record: S. cerevisiae bub3 mutant strain, hits give high values; at 50.0 µM unless noted. Summed up: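 In this screen, a yeast mutant lacking normal mitotic checkpoint function is challenged with compound. Relative growth versus vehicle gives the inhibition value.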
The nature of test [6]: NCI Yeast Anticancer Drug Screen. Data for the mlh1 rad18 strain (AID 175). The settings on record: S. cerevisiae mlh1 rad18 strain growth inhibition, hits give high values; at 50.0 µM unless noted. Summed up:
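Test agents were incubated with a yeast strain of defined genotype (DNA damage repair defect). Inhibition of growth was derived by comparison with vehicle-exposed cultures.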

The structures appear in SMILES notation. “And” between values parts separate entries of the source, which are not always exact repeats. Equal values may be shown once. About 79,000 compounds went through this panel and 15% of them were active in at least one assay; those are over-represented in the sample as a whole. Values without a mark were called inactive. The source made the active and inactive calls. Cut-off read from the data, not from the text of the source: active = growth inhibition above about 70%; inactive = the rest.

With `O=C1OC(=O)C2=C1CCc1ccc3ccccc3c12`, the growth inhibition is -29.8% in test [1]; -22.1% in test [2]; 5.9% in test [3]; -29.6% in test [4]; 5.75% in test [5]; -5.2% in test [6].
In the case of `OCC(O)Cc1ccccc1` (stereo not given), the growth inhibition in test [1] was -7%; in test [2], -12.8%; in test [3], 3.2%; in test [4], -13.1%; in test [5], -1.8%; in test [6], 5.05%.
Consider `Clc1ccc(/C=C/c2nc(Cl)c(-c3ccc(Cl)cc3)c(Cl)n2)cc1`, for which the growth inhibition in test [1] is -15.2%; in test [2] it was -18.8%; in test [3], -3.1%; in test [4], 14.3%; in test [5], -23.8%; in test [6] it was 5.3%.
On to `O=Nc1c(S(=O)(=O)O)cc2cc(S(=O)(=O)O)ccc2c1O`, for which the growth inhibition in test [1] is 41.9%; in test [2], 0.55%; in test [3], 45.2%; in test [4], 22.4%; in test [5], 23.1%; in test [6], 30.4%.
As to `N#Cc1c(-c2ccccc2Cl)c(-c2ccccc2Cl)nn(CCO)c1=O`, the growth inhibition was 16.9% in test [1]; 7.2% in test [2]; 13.4% in test [3]; 9.35% in test [4]; 10.2% in test [5]; 27.5% in test [6].
Turning to `Clc1cccc(C2ON=C(c3ccccc3)N2C23CC4CC(CC(C4)C2)C3)c1Cl` (stereo not given), the growth inhibition is 10.3% in test [1]; -6.55% in test [2]; 7.95% in test [3]; -13.5% in test [4]; -4% in test [5]; -3.95% in test [6].
In the case of `COc1ccccc1-n1c(=O)c(N=Nc2ccc(C)cc2)c(O)n(-c2ccccc2C)c1=S`, the growth inhibition in test [1] is -34.8%; in test [2], -10.5%; in test [3] it was -17.9%; in test [4] it was -44.1%; in test [5], 0%; in test [6], -37.5%.
`CCC(C)(CC)c1ccc(C)cc1OC`: the growth inhibition is -4.9% in test [1]; 8.15% in test [2]; -7.1% in test [3]; 18.6% in test [4]; 24.6% in test [5]; 6.9% in test [6].
`CSc1ccc2c(c1)N(CCCN(C)C)c1ccccc1S2`: the growth inhibition in test [1] is -15%; in test [2] it was -4.15%; in test [3] it was -1.05%; in test [4] it was -13.8%; in test [5], 44.5%; in test [6], 33.5%.
Take `CC(C)(C)OC(=O)N1CCC2(CC1)C(=O)NCN2c1ccccc1`: the growth inhibition in test [1] is 23.4%; in test [2], 11.9%; in test [3] it was -3%; in test [4], 31.2%; in test [5], 0.7%; in test [6], -38.9%.
As for `CCC1(C=O)C(=O)NC(=O)N1C` (stereo not given), the growth inhibition in test [1] is 3.4%; in test [2], 1.05%; in test [3], 2%; in test [4], 6.25%; in test [5] it was 1.7%; in test [6] it was 6.45%.
With `O=C1/C(=C/c2cccnc2)SC(=S)N1Cc1ccco1`, the growth inhibition was 2.7% in test [1]; -21.1% in test [2]; -8.85% in test [3]; 40% in test [4]; -6.45% in test [5]; 1.45% in test [6].
Take `CCOC(=O)C(NC(C)=O)(Nc1ccc(S(N)(=O)=O)cc1)C(F)(F)F` (stereo not given): the growth inhibition in test [1] is -16.2%; in test [2], 1.55%; in test [3], 3.95%; in test [4], 27.6%; in test [5] it was 7.7%; in test [6], -28.9%.
For `Cc1c2cc[n+](C)c(C)c2cc2c1[nH]c1ccccc12`, the growth inhibition in test [1] is 64.8%; in test [2], 19.8%; in test [3] it was 34.1%; in test [4] it was 12.8%; in test [5] it was 22.4%; in test [6], 37.8%.
For the compound `O=S1(=O)C(c2cccc(F)c2)=C(O)c2cc3ccccc3nc21`, the growth inhibition in test [1] was 15.8%; in test [2], 5.45%; in test [3] it was 11.6%; in test [4], -20.6%; in test [5], -23.8%; in test [6], 9.45%.
For `CC(=O)OCC1CCCC(C)C1COC(C)=O` (stereo not given), the growth inhibition in test [1] was 2%; in test [2], -8.7%; in test [3], -16.1%; in test [4], -24.1%; in test [5], 20.3%; in test [6], -2.95%.
Regarding `CC(C)c1cccc(C(C)C)c1NC(=O)N1CCCCC1`, the growth inhibition is 4.8% in test [1]; -16.2% in test [2]; 0.05% in test [3]; 3.85% in test [4]; -1.65% in test [5]; 10.2% in test [6].
For the compound `COc1cc2c(cc1OC)C(Cl)C(c1ccc(Br)cc1)=C2Cl` (stereo not given), the growth inhibition is 36.9% in test [1]; 67.3% in test [2]; 72.5% (active) in test [3]; 48.3% in test [4]; 55.4% in test [5]; 32.8% in test [6].
Turning to `FC(F)(F)c1ccc2nc(NCc3ccccc3)c(-c3ccccc3)nc2c1`, the growth inhibition in test [1] was 3.85%; in test [2], 15.6%; in test [3], 24.6%; in test [4], -6.25%; in test [5] it was 26.9%; in test [6], 35.8%.
Consider `Cn1nc2ccc3nccc(N4CCN(CCO)CC4)c3c2n1`, for which the growth inhibition is -25.6% in test [1]; -6.9% in test [2]; -21.6% in test [3]; -17.1% in test [4]; -8.45% in test [5]; -15% in test [6].
Turning to `Nc1ncnc2c1ncn2C1OC(COP(=O)(O)O)C(O)C1O` (stereo not given), the growth inhibition was -9.65% and -9.3% in test [1]; 1.65% and -12.6% in test [2]; 15.6% and -9.1% in test [3]; 2.95% and 9.25% in test [4]; 0.85% and -17.9% in test [5]; -9% and -13.2% in test [6].
Regarding `C1CCCC(=NN=C2CCCCCCC2)CCC1`, the growth inhibition in test [1] was 29%; in test [2], 21.6%; in test [3], 13.4%; in test [4], -16.6%; in test [5] it was -10.2%; in test [6], 14.7%.
For the compound `CCC(CN)C(F)(F)C(F)(F)C(F)(F)F` (stereo not given), the growth inhibition is 4.65% in test [1]; -12.2% in test [2]; -5.45% in test [3]; 2.7% in test [4]; 8.3% in test [5]; 6.05% in test [6].
Regarding `COc1ccc2cc3n(c(=O)c2c1OC)CCc1cc2c(cc1-3)OCO2`, the growth inhibition was 11.9% in test [1]; -20.7% in test [2]; 14.2% in test [3]; 25.4% in test [4]; 2.8% in test [5]; -0.45% in test [6].
`N#Cc1ccc(CC(=O)c2ccccc2)cc1`: the growth inhibition in test [1] is -6.05%; in test [2], 12.8%; in test [3], 0.45%; in test [4] it was -27.4%; in test [5], -0.75%; in test [6], 3.15%.
For the compound `CC(=O)OC1CC2CC1C1OC21` (stereo not given), the growth inhibition in test [1] is -2.25%; in test [2], -15.3%; in test [3], -22.1%; in test [4] it was -1.8%; in test [5], -11.7%; in test [6], -6.65%.
As for `COP(=O)(OC)/C(=C/c1cn(C(C)=O)c2ccccc12)NC(C)=O`, the growth inhibition was -21% in test [1]; -49.9% in test [2]; -13.1% in test [3]; 13.1% in test [4]; 15.4% in test [5]; -8.25% in test [6].
In the case of `CC(C)N1C(=O)NC2C1NC(=O)N2C(C)C` (stereo not given) (tested in a mixture with another compound), the growth inhibition was -14.8% in test [1]; -5.2% in test [2]; -1.15% in test [3]; 22.4% in test [4]; -12.8% in test [5]; -3.05% in test [6].
For the compound `CC(C)(C)c1cc(-n2nc3ccccc3[n+]2[O-])c(O)c(C(C)(C)C)c1`, the growth inhibition was 4.35% in test [1]; 12.8% in test [2]; 20.1% in test [3]; 18.6% in test [4]; -0.6% in test [5]; 33.6% in test [6].
In the case of `COc1ccc(OC)c(N)c1`, the growth inhibition was -4.3% in test [1]; -8.4% in test [2]; -7.55% in test [3]; 16.4% in test [4]; 3.6% in test [5]; -22.9% in test [6].
On to `Cc1cc(C)cc(N(C2=NCCS2)C2=NCCS2)c1`, for which the growth inhibition was 5% in test [1]; -4.55% in test [2]; -2.35% in test [3]; 0.45% in test [4]; 21.9% in test [5]; 4.9% in test [6].
On to `C/C=C/C(=O)Nc1cccc(OC(=O)NC(C)(C)C)c1`, for which the growth inhibition was 9.2% in test [1]; 13.1% in test [2]; 3.55% in test [3]; -2% in test [4]; 18% in test [5]; 1.65% in test [6].
As to `CC(C)(C)C(=O)Oc1ccc([N+](=O)[O-])cc1`, the growth inhibition is 2.15% in test [1]; -0.35% in test [2]; -7.55% in test [3]; -30.4% in test [4]; -33.1% in test [5]; 10.2% in test [6].
With `N=c1oc2ccc(Cl)cc2cc1C(=O)Nc1ccccc1`, the growth inhibition was 32.2% in test [1]; 32.7% in test [2]; -10.6% in test [3]; 14.1% in test [4]; 15.6% in test [5]; -35% in test [6].
With `CC(C)(O)C(O)c1ccccc1` (stereo not given), the growth inhibition is 10.9% in test [1]; 7% in test [2]; 9.1% in test [3]; 2.3% in test [4]; 1% in test [5]; 1.35% in test [6].
In the case of `COC(=O)Nn1c(C)c(C(=O)OC)c(C(=O)Nc2ccccc2)c1-c1ccccc1`, the growth inhibition in test [1] was 6.1%; in test [2], -3%; in test [3], -5.2%; in test [4], -1.45%; in test [5] it was 5.05%; in test [6], 23.5%.
On to `CC(C)[Si]1(C(C)C)OCC2OC(n3ccc(=O)[nH]c3=O)C([Se]c3ccccc3)C2O[Si](C(C)C)(C(C)C)O1` (stereo not given), for which the growth inhibition in test [1] is 0%; in test [2] it was -22.1%; in test [3], -25.5%; in test [4], -17.2%; in test [5] it was -49.9%; in test [6] it was -61.9%.
Regarding `CN(Cc1ccc(Cl)cc1)N=Nc1ccc(C(=O)O)cc1`, the growth inhibition in test [1] is -5.5%; in test [2] it was 4.4%; in test [3], 24.7%; in test [4] it was 25.8%; in test [5] it was 16.6%; in test [6], 24.6%.
In the case of `ClC1CCC[N-]C1.ClC1CCC[N-]C1.[Cl][Pt+2][Cl]` (stereo not given), the growth inhibition in test [1] was -7.1%; in test [2], 4.95%; in test [3], -9.7%; in test [4] it was -28.6%; in test [5], -3.6%; in test [6], -3.55%.
`CCc1ccc(NN=Nc2ccccc2C#N)cc1`: the growth inhibition was 8.1% in test [1]; 15.8% in test [2]; 16.2% in test [3]; -12.7% in test [4]; -1.65% in test [5]; 16.8% in test [6].

(Values after PubChem BioAssay (NCI).)
